The full list was thinned out, with hits kept by preference.
Pf Dd2 growth: blocks in vitro growth of P. falciparum Dd2; P. falciparum Dd2 growth, SYBR Green, 72 h; 120,000 tested, 4.3% active; AID 1347417; Potency, µM (highest dose often 28.9 µM), without a hit: top-dose activity, negative = inhibition, most hits filed as inhibitors; active means well fitted inhibition curve with a large enough effect;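 further: plate controls were DMSO vehicle for no effect and reference drug for full effect; nearly all actives have a fitted effect of over 65% in size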
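Infected erythrocytes (Dd2, 0.3% parasitemia, 2.5% hematocrit final) are added to compound in RPMI-1640/Albumax II medium, grown 72 h at 37C in low oxygen, then lysed with saponin/Triton-X containing SYBR Green and read by fluorescence.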
* hit, by the source's call; i = inactive; [ ] = dose if it differs, or a comment. Potency means the concentration at half of the fitted maximal effect.

SMILES	Pf Dd2 growth
CC(=O)N1CCC2(CC1)CC(N(Cc1ccc(F)cc1)C1CC1)CCO2 (stereo not drawn)	9%
O=C(NCc1cccs1)c1ccc(CSc2nc3ccncc3n2Cc2cccc(F)c2)cc1	8.9µM*
O=C(Nc1ccc2ncnc(N3CCCC3)c2c1)c1cccc(Br)c1	-20%
CCOc1ccc(C(=O)NCC(c2ccc3c(c2)OCO3)N2CCOCC2)cc1 (stereo not drawn)	9%[0.594 µM]
Cn1cc(C(=O)NCCc2ccc(Cl)cc2)c(=O)c2cc(S(=O)(=O)N3CCCCC3)ccc21	64%
O=C(NC1CCCCC1)[C@@H]1C[C@@H](O)CN1C1CCN(C(=O)c2ccc(Cn3ccnc3)o2)CC1	i
O=C1Nc2ccc(-c3ccccc3)cc2C(=O)N2CCN(C(=O)c3cccnc3)C[C@H]12	-25%[44.1 µM]
Cc1ccc(OCCSc2nc(-c3ccccc3C)nc3cc(=O)[nH]n23)cc1Cl	4%
O=C([C@@H]1C[C@H](F)CN1C(=O)Nc1ccc(Br)cc1)N1CCCCC1	16%
CCOc1ccccc1C1NC(=O)N(CC(=O)Nc2cccc(F)c2)C2=C1C(=O)OC2 (stereo not drawn)	-24%
O=C1CC2(CCN(CC3CCCCC3)CC2)Oc2cc(Cl)ccc21	1.4µM*
O=C(c1ccc(Cl)cc1Cl)N1CCN(c2cc(-c3cccs3)[nH]n2)CC1	-4%
COc1cccc([C@H]2CN(C(=O)c3ccc4cc[nH]c4c3)C[C@@H]2N)c1	-16%
COc1ccc(NC(=O)c2ccc(-c3nc(CSc4ccccc4)c(C)o3)cc2)cc1OC	i
CCOc1ccccc1NC(=O)CSc1nc2c(oc3ccccc32)c(=O)n1Cc1ccco1	-28%
Cc1cc(Br)cc2c1N(Cc1ccccc1OC(C)C)C(=O)C2=O	11µM*
Cc1ccc(S(=O)(=O)N[C@H]2CO[C@H]3[C@@H]2OC[C@@H]3Nc2nccc(C(C)(C)C)n2)cc1	i
CCCn1cnc2c1CN(S(C)(=O)=O)[C@H](C(=O)OC)C2	7%[44.1 µM]
O=C(Cn1ncc2c3ccccc3n(Cc3ccc(F)cc3)c2c1=O)NCCC1=CCCCC1	43%[0.594 µM]
COC(=O)c1c(NC(=O)c2ccc(S(=O)(=O)N(C)C3CCCCC3)cc2)sc2c1CCN(C)C2	8.9µM*
O=C(NCC(c1cccnc1)N1CCOCC1)C(=O)Nc1cccc(Cl)c1 (stereo not drawn)	-15%
CCNC(=O)[C@@H]1C[C@H](NC(=O)c2cccc(Cl)c2)CN1C1CCOCC1	-9%
Cn1ccnc1CN1C[C@@H]2C[C@H]1C(=O)N(Cc1ccccn1)c1ccccc1O2	-17%[44.1 µM]
CCCCNCc1ccc(OCC(O)CN2CCSCC2)c(OC)c1 (stereo not drawn)	-29%
O=C(C[C@@H]1C[C@H]2O[C@H](CNC3CCCC3)[C@@H](O)[C@H]2O1)N1CCC(F)(F)C1	13%[44.1 µM]
SMILES	Pf Dd2 growth
O=C1OCC2=C1C(c1ccc(Cl)cc1)NC(=O)N2CC(=O)N1CCC(Cc2ccccc2)CC1 (stereo not drawn)	i
O=C1NCc2ccccc2CC12CCCN(Cc1ccccc1Cl)C2 (stereo not drawn)	-30%
CCOC(=O)C1=C(C)N=C2SC=C(CC(=O)NCCOC)N2C1c1cccc([N+](=O)[O-])c1 (stereo not drawn)	-18%
COCC1CN(C2CCC2)CC12CCN(C(=O)C(C)C)CC2 (stereo not drawn)	-11%
CC(C)c1ccc(OCC(=O)NCC(c2ccc(Cl)cc2)N2CCOCC2)cc1 (stereo not drawn)	10µM*
COc1cccc(NC(=O)NC[C@H]2O[C@H](Cc3cc(-c4ccc(F)cc4)on3)CC[C@@H]2O)c1	-25%
Cc1cccc(N(C)C(=O)CN2C(=O)NC3(CCC(C)CC3)C2=O)c1 (stereo not drawn)	i
FC1CCN(Cc2cn(Cc3ccccc3)nc2-c2cc3ccccc3o2)CC1	7.9µM*
COc1ccc(-c2cc(C(=O)Oc3ccccc3)c3cc(C)ccc3n2)cc1	4.5µM*
CCOC(=O)c1ccc(NC(=O)Cn2nc3c(cc2=O)CCCCC3)cc1	-9%
COCC[C@]1(O)CCN(C(=O)c2cccc(OCC(N)=O)c2)C[C@H]1C	-5%
CCCN(CC1CCOC1)S(=O)(=O)c1ccc(OC)c(Cl)c1 (stereo not drawn)	i[5.79 µM]
CCc1ccc2oc(C(=O)NCC(c3ccc(Cl)cc3)N3CCOCC3)c(C)c2c1 (stereo not drawn)	11µM*
COCCn1c(C)cc(C(=O)N2CCc3nn(CCOC)c(=O)n3CC2)c1C	29%
COc1ccc(-c2noc(N3CCC(C(=O)N4CCN(c5cccc(C)c5C)CC4)CC3)n2)cc1	32%
Cc1noc(C)c1S(=O)(=O)N1CCC[C@H]1C(=O)N1CCCCCCNC(=O)CC1	-8%
CCN(CC)C(=O)C[C@@H]1c2nc(NC(=O)c3ccc(F)cc3)sc2C[C@@H]2[C@](C)(CO)[C@H](O)CC[C@]21C	-12%
O=C(CC1CCCN(c2cnn(CC3CC3)c(=O)c2)C1)NCCN1CCOCC1 (stereo not drawn)	27%
Cc1noc(C)c1CC(=O)N[C@@H]1CN(c2ccccn2)C[C@H]1CN(C)C	5%
COCc1cc(=O)n(CC(=O)Nc2ccccc2OC)c(N2CCOCC2)n1	-9%
COc1ccc(-c2nc(C)nc3c2CN(C(=O)c2ccc(F)cc2)CC3)cc1	i
Cc1cc(C)c2c(=O)c3c(oc2c1)C(=O)N(Cc1ccco1)C3c1ccc(F)cc1 (stereo not drawn)	11%
C[C@@H]1C(=O)O[C@H]2[C@H]1CC[C@@]1(C)Cc3sc(NC(=O)NC4CCCCC4)nc3[C@@H](C)[C@H]21	11µM*

Compound activity as filed in PubChem BioAssay.
